Experimental data: a collection of fitness landscapes (doi:10.1126/science.1257360)
In all, about 140,000 sequences were measured (“enrichment ratio after two sorts for PhoP signalling”: median about 0, highest 2% from about 11 on). Many of the other results were omitted from the sample, so the highest values are more common in it than they were.

B1: PhoQ; a variant is named by its letters at X, in order, P23837 (parent)
chain: MKKLLRLFFPLSLRVRFLLATAAVVLVLSLAYGMVALIGYSVSFDKTTFRLLRGESNLFYTLAKWENNKLHVELPENIDKQSPTMTLIYDENGQLLWAQRDVPWLMKMIQPDWLKSNGFHEIEADVNDTSLLLSGDHSIQQQLQEVREDDDDAEMTHSVAVNVYPATSRMPKLTIVVVDTIPVELKSSYMVWSWFIYVLSANLLLVIPLLWVAAWWSLRPIEALAKEVRELEEHNRELLNPATTRELTSLVRNLNRLLKSERERYDKYRTTLTDLTHSLKTPLXXLQXXLRSLRSEKMSVSDAEPVMLEQISRISQQIGYYLHRASMRGGTLLSRELHPVAPLLDNLTSALNKVYQRKGVNISLDISPEISFVGEQNDFVEVMGNVLDNACKYCLEFVEISARQTDEHLYIVVEDDGPGIPLSKREVIFDRGQRVDTLRPGQGVGLAVAREITEQYEGKIVAGESMLGGARMEVIFGRQHSAPKDE

Variants of: B1
Assay: enrichment ratio after two sorts for PhoP signalling (ratio (wild type AVST 3.29)); higher = more functional
Conditions: with PhoP (E. coli)
Variant TANR has an enrichment ratio of at most 0.25.
With ASAS the enrichment ratio was 15.3.
ASAT gave an enrichment ratio of 10.1.
ASAG gave an enrichment ratio of 7.21.
ASYY showed an enrichment ratio of at most 0.25.
With KSAA the enrichment ratio was at most 0.25.
For ASAA, the enrichment ratio was 13.4.
ASRY was tested, and the enrichment ratio was at most 0.25.
ASAD was tested, and the enrichment ratio was at most 0.25.
For ASAI, the enrichment ratio was 13.2.
In the case of IFDK, the enrichment ratio is reported as at most 0.25.
WHPD gave an enrichment ratio of at most 0.25.
Variant CLCS has an enrichment ratio of at most 0.25.
With RQQL the enrichment ratio was at most 0.25.
Variant HTYY has an enrichment ratio of at most 0.25.
With MTYY the enrichment ratio was 0.96.
NGYY was tested, and the enrichment ratio was at most 0.25.
With MKAY the enrichment ratio was at most 0.25.
Work on TGYY yielded an enrichment ratio of 22.5.
MEYY was tested, and the enrichment ratio was 18.8.
In the case of QIYY, the enrichment ratio is reported as at most 0.25.
QEYY gave an enrichment ratio of 17.4.
For STYY, the enrichment ratio was at most 0.25.
In the case of MKYY, the enrichment ratio is reported as at most 0.25.
In the case of RGYY, the enrichment ratio is reported as at most 0.25.
MEAY gave an enrichment ratio of 13.
Variant MEYI has an enrichment ratio of 11.
NFDN was tested, and the enrichment ratio was at most 0.25.
RTPI was tested, and the enrichment ratio was at most 0.25.
Work on RQSW yielded an enrichment ratio of at most 0.25.
IMCF was tested, and the enrichment ratio was at most 0.25.
Work on EDGY yielded an enrichment ratio of at most 0.25.
Work on SVSQ yielded an enrichment ratio of 13.4.
Work on KFAE yielded an enrichment ratio of at most 0.25.
SVAE showed an enrichment ratio of 13.4.
SVSF gave an enrichment ratio of 12.6.
Work on SVHF yielded an enrichment ratio of at most 0.25.
For SVMR, the enrichment ratio was 12.6.
SVGR showed an enrichment ratio of 1.46.
SVSR showed an enrichment ratio of 6.38.
SVAV showed an enrichment ratio of 7.92.
In the case of SVHQ, the enrichment ratio is reported as at most 0.25.
In the case of SVHP, the enrichment ratio is reported as at most 0.25.
Work on SVTR yielded an enrichment ratio of 8.52.
WQKA was tested, and the enrichment ratio was at most 0.25.
ARFL showed an enrichment ratio of at most 0.25.
KVIR gave an enrichment ratio of at most 0.25.
Variant ADCI has an enrichment ratio of at most 0.25.
PPMF showed an enrichment ratio of at most 0.25.
In the case of RIFK, the enrichment ratio is reported as 1.58.
NEIH was tested, and the enrichment ratio was at most 0.25.
With TNDC the enrichment ratio was at most 0.25.
In the case of MKCG, the enrichment ratio is reported as at most 0.25.
In the case of SVTS, the enrichment ratio is reported as 7.51.
With SVTI the enrichment ratio was 12.
In the case of SVTK, the enrichment ratio is reported as 11.9.
Variant SVPA has an enrichment ratio of at most 0.25.
SVPM was tested, and the enrichment ratio was 7.47.
SVTG was tested, and the enrichment ratio was 13.5.
SVLY gave an enrichment ratio of 0.677.
Variant SVVA has an enrichment ratio of 1.32.
For SVWM, the enrichment ratio was at most 0.25.
SVTM was tested, and the enrichment ratio was 14.7.
In the case of SVVG, the enrichment ratio is reported as 6.29.
For SVHG, the enrichment ratio was at most 0.25.
GRAK was tested, and the enrichment ratio was at most 0.25.
PILY gave an enrichment ratio of at most 0.25.
With EHER the enrichment ratio was at most 0.25.
Variant QSNR has an enrichment ratio of at most 0.25.
In the case of PYGV, the enrichment ratio is reported as at most 0.25.
Work on SGYP yielded an enrichment ratio of at most 0.25.
For IIGH, the enrichment ratio was at most 0.25.
For RDSD, the enrichment ratio was at most 0.25.
SVSG gave an enrichment ratio of 13.4.
SVAH was tested, and the enrichment ratio was 12.7.
Work on SVCC yielded an enrichment ratio of 16.1.
Variant KFAH has an enrichment ratio of at most 0.25.
For KFSG, the enrichment ratio was at most 0.25.
SDSG was tested, and the enrichment ratio was 0.62.
For SVMH, the enrichment ratio was 22.9.
Variant SVTC has an enrichment ratio of 3.84.
SVWR was tested, and the enrichment ratio was at most 0.25.
In the case of NVAH, the enrichment ratio is reported as at most 0.25.
SVMG was tested, and the enrichment ratio was 5.71.
In the case of NVCC, the enrichment ratio is reported as at most 0.25.
RVAP showed an enrichment ratio of at most 0.25.
For WQNE, the enrichment ratio was at most 0.25.
LLNR showed an enrichment ratio of at most 0.25.
In the case of TAVV, the enrichment ratio is reported as 1.05.
ARNK showed an enrichment ratio of at most 0.25.
QMLS was tested, and the enrichment ratio was at most 0.25.
SVWI was tested, and the enrichment ratio was at most 0.25.
Variant SVSK has an enrichment ratio of 12.7.
For SVCS, the enrichment ratio was 8.61.
SVCI gave an enrichment ratio of 10.4.
For SVPI, the enrichment ratio was 5.93.
Variant SVSH has an enrichment ratio of 10.5.
SVNG gave an enrichment ratio of 12.5.
SVTH gave an enrichment ratio of 11.9.
SVCG showed an enrichment ratio of 13.3.
In the case of LCNG, the enrichment ratio is reported as at most 0.25.
PVNG gave an enrichment ratio of at most 0.25.
SVNH showed an enrichment ratio of 3.33.
KLIS gave an enrichment ratio of at most 0.25.
Variant NRHS has an enrichment ratio of at most 0.25.
With GGDF the enrichment ratio was at most 0.25.
FHQD showed an enrichment ratio of at most 0.25.
In the case of IWVM, the enrichment ratio is reported as at most 0.25.
For HEVP, the enrichment ratio was at most 0.25.
In the case of SLSF, the enrichment ratio is reported as 11.7.
Work on SVMS yielded an enrichment ratio of 8.47.
Work on SVMQ yielded an enrichment ratio of 15.2.
Work on SVMV yielded an enrichment ratio of 9.33.
In the case of SQSF, the enrichment ratio is reported as 7.01.
With SRSF the enrichment ratio was at most 0.25.
Work on SVCH yielded an enrichment ratio of 12.5.
In the case of KFCH, the enrichment ratio is reported as at most 0.25.
For SVCF, the enrichment ratio was 4.45.
MQII showed an enrichment ratio of at most 0.25.
Variant RDEG has an enrichment ratio of at most 0.25.
In the case of FSHY, the enrichment ratio is reported as at most 0.25.
Work on TALR yielded an enrichment ratio of 3.62.
With HPIF the enrichment ratio was at most 0.25.
Work on LCVH yielded an enrichment ratio of at most 0.25.
Variant TSCK has an enrichment ratio of 3.25.
KSCS gave an enrichment ratio of at most 0.25.
AIVH gave an enrichment ratio of 15.
Work on QEVH yielded an enrichment ratio of at most 0.25.
AHVH was tested, and the enrichment ratio was at most 0.25.
WIVH showed an enrichment ratio of at most 0.25.
Variant KSVH has an enrichment ratio of at most 0.25.
With TSCS the enrichment ratio was 14.7.
Work on TSVH yielded an enrichment ratio of 11.7.
TEVH was tested, and the enrichment ratio was 16.3.
MEVH was tested, and the enrichment ratio was 1.05.
VGWK was tested, and the enrichment ratio was at most 0.25.
For ATFQ, the enrichment ratio was 2.02.
With FKND the enrichment ratio was at most 0.25.
Variant AFSM has an enrichment ratio of 0.932.
With RMFW the enrichment ratio was at most 0.25.
Variant KSCV has an enrichment ratio of at most 0.25.
In the case of YSCI, the enrichment ratio is reported as 2.62.
Work on KYVH yielded an enrichment ratio of at most 0.25.
In the case of YSCV, the enrichment ratio is reported as 15.6.
FSCV gave an enrichment ratio of 9.84.
YRCV was tested, and the enrichment ratio was at most 0.25.
STVH was tested, and the enrichment ratio was 8.82.
Work on SSVH yielded an enrichment ratio of 14.4.
Variant TSCE has an enrichment ratio of 8.23.
Work on TSCI yielded an enrichment ratio of 14.8.
TSCV was tested, and the enrichment ratio was 17.3.
KSCI showed an enrichment ratio of at most 0.25.
In the case of TRVP, the enrichment ratio is reported as at most 0.25.
With GWST the enrichment ratio was at most 0.25.
